# Screening data (PubChem BioAssay)
# Sampled rows, rich in hits. Any-hit rate of the full collection: about 7.4%.
# 3T3 cytotox – kills NIH 3T3 cells; NIH 3T3 viability, CellTiter-Glo ATP luminescence, 48-72 h; Potency, µM (top dose mostly 96.7 µM), for inactives: at the top dose activity change, negative = cytotoxicity, usual class: inhibitors; hit rate 4.3% among 94,000; also: nearly all actives have a fitted effect of over 55% in size
#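 Cytotoxicity was measured by CellTiter-Glo ATP luminescence after 48 or 72 h compound exposure at 37 °C. Mouse NIH 3T3 fibroblasts were seeded at 400 cells/well and dosed by 23 nL pin transfer.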
# SNCA expr inhib – inhibitors of alpha-synuclein (SNCA) gene expression | HEK-293 SNCA-luciferase knock-in, luminescence, 24 h | Potency, µM (doses to about 57.2 µM), for inactives: top-dose activity change, negative = inhibition, hits mostly inhibitors | hit rate 0.17% among 140,000 | AID 1671194;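 also: plate controls were DMSO cells for no effect and cell-free wells for full effect; nearly all actives have a fitted effect of over 45% in size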
# SNCA viab count – reduces viability of HEK-293 SNCA reporter cells; HEK-293-SNCA-luc viability, GF-AFC fluorescence, 24 h; Potency, µM (highest dose often 57.1 µM), without a hit: at the highest dose activity change, negative = cytotoxicity, most hits filed as cytotoxic; hit rate 0.12% among 150,000;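 also: 0% = DMSO-treated cells and -100% = medium-only wells without cells; nearly all actives have a fitted effect of over 30% in size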
#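 HEK-293-SNCA-luc cells (1500/well) plated 24 h, then exposed 24 h to a dilution series; GF-AFC added 30 min at 37C, fluorescence 405/540 nm; normalised to medium-only and DMSO wells, Hill fit.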
# hNpr1 antagonist – blocks ANP-stimulated signaling of human Npr1 receptor; hit rate 1.6% among 76,000; HEK293 hNpr1 GloSensor cGMP, ANP-stimulated luminescence; AID 1347048; Potency, µM (doses to about 46.3 µM), for the others: at the top dose activity change, negative = inhibition, usual class: inhibitors; calls by dose curve; also: nearly all actives have a fitted effect of over 60% in size
#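 HEK293 cells stably expressing human Npr1 and cGMP GloSensor pGS-40F, loaded 2 h with 2% GloSensor reagent, given compound 30 min at room temperature. Luminescence read before and 20 min after 0.1 nM hNppA.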
# HEK293 tox – HEK 293 cell cytotoxicity | HEK 293 viability, ATP luminescence (CellTiter-Glo), 48-72 h | Potency, µM (highest dose often 115 µM), inactives show at the highest dose activity change, negative = cytotoxicity, actives largely listed as inhibitors | hit rate 6.6% among 94,000; also: nearly all actives have a fitted effect of over 60% in size
#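 Cells seeded first (HEK 293, 250 cells/well), then compound added by pintool. Incubation ran 48 or 72 hr at 37 degree Celsius. CellTiter-Glo was added and luminescence imaged after 10 min at room temperature.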
# FLuc inh – inhibitors of firefly (Photinus pyralis) luciferase | Potency, µM (titrated, usually from 115 µM), usual class: inhibitors | hit rate 2.5% among 76,000 | AID 1347043 | purified P. pyralis luciferase, luminescence, biochemical | P08659; also: nearly all actives have a fitted effect of over 65% in size
# Target sequence (P08659 whole entry, looked up): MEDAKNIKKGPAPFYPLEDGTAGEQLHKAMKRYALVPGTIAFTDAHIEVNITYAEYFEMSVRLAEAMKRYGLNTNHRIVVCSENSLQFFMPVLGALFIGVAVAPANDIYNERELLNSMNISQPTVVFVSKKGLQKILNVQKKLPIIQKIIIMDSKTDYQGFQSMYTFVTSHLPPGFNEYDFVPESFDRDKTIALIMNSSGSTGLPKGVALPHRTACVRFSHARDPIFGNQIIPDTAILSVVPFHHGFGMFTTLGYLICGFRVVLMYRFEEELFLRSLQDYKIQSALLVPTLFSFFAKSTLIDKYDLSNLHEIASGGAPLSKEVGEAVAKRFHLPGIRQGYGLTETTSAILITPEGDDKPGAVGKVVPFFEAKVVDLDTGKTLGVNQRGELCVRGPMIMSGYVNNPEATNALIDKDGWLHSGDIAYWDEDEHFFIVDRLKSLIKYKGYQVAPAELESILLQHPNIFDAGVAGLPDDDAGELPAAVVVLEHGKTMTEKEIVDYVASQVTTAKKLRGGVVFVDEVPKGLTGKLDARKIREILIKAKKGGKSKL
#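 Purified 10nM P. pyralis luciferase with 10uM D-luciferin and 10uM ATP in 50mM Tris acetate pH 7.5, 10mM Mg acetate, 0.01% Tween-20, 0.05% BSA. qHTS titration; luminescence read by CCD imager.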
# * hit, by the source's call; i = inactive; u = inconclusive; x = no result given; ! = a repeat was not active; [ ] = dose if it differs, or a comment. Unless noted, calls follow the shape of the dose curve; as a rule, active = well fitted curve in the direction sought with a large enough effect; inconclusive = small, poorly fitted or top-dose-only effect, or another doubt; inactive = no such curve, though single readings can be large; an effect the other way counts as inactive or inconclusive. Unless noted, % is scaled to controls: 0 for no effect and ±100 for the full control effect; potency is read from the fitted curve at half-maximal effect.
SMILES,3T3 cytotox,SNCA expr inhib,SNCA viab count,hNpr1 antagonist,HEK293 tox,FLuc inh
OC1(CN2CCCCC2)CCN(Cc2cnn(-c3cccc(F)c3)c2)C1 (stereo not given),u,6%,-3%,-3%,u,i
COCCn1ncc(N2CCCC(CC(=O)NCc3ccc(C)cc3)C2)cc1=O (stereo not given),-6%,30%,0%,0%,-3%,i
COC[C@H]1NC(=O)CC[C@H]1C(=O)NCCC1=CCCCC1,-11%,36%,5%,7%,u,i
Cc1cn2nc(-c3nc(C4CCCN(C(=O)Cc5ccc(F)cc5)C4)no3)cc2c(=O)[nH]1 (stereo not given),-12%,77%,-30%,-7%,-13%,u
Cc1nn2c(c1-c1ccccc1OCc1ccccc1)N(C(=O)C1CCC1)CCC2,u,u,u,1%[70.6 µM],40µM*,i
COc1ccccc1-c1cccc(CN2CCCC(C(=O)NC(C)C)C2)c1 (stereo not given),40µM*,-18%,4%,x,u,x
CC(C)COC(=O)N1C[C@@H](CO)[C@@H]2Oc3c(F)cccc3[C@@H]21,32µM*,x,x,x,u,x
COc1ccc(CN2CC3(Cc4ccccc4C(=O)N3)C2)cc1,u,10%,-6%,x,u,x
Cn1cc(CN2CCN(c3ccc(C#N)cn3)CC2)c(-c2ccccc2)n1,u,19%,7%,2%,79µM*,i
O=Nc1c(-c2c(O)[nH]c3cc(Br)ccc23)[nH]c2ccccc12,x,-5%,25µM*!,x,x,x
CCCC[S+](=O)([O-])N1CCC2(CC1)[C@H](C(=O)OCC)[C@@H](OC)C(=O)N2C,u,x,x,x,-22%,x
Cc1ccc(-n2c(C3CCN(C(=O)Cc4ccc(Cl)cc4)CC3)n[nH]c2=O)cc1,45µM*,-15%,-5%,0%,-1%,i
Nc1nc(F)nc2c1ncn2[C@@H]1O[C@H](CO)[C@@H](O)[C@@H]1O,x,8.6µM*!,u,x,x,x
O=S(=O)(Cc1ccccc1)NC[C@H]1COCc2nc3ccccc3n21,u,-24%[87.6 µM],-26%[87.6 µM],u,u,i
CN(C)[C@@H]1CN(C(=O)c2ccc(F)cc2F)C[C@H]1CO,-7%,-4%,-4%,5%,-16%,i
COc1ccccc1CC(=O)N1CCCN(c2cc(-c3ccccc3)[nH]n2)CC1,u,u,-11%,-3%,u,i
Cc1ccc(-c2cccc(CN3CCCC3C(=O)NCc3cccc(Cl)c3)c2)cc1Cl (stereo not given),35µM*,x,x,x,40µM*,x
COc1ccc(-c2noc([C@@H]3C[C@H](NS(=O)(=O)c4ccccc4)CN3C)n2)cc1,u,103%[87.6 µM],-19%[87.6 µM],-26%[70.6 µM],89µM*,i
Clc1ccc(-c2cnc([C@@H]3COCCN3Cc3ccccc3)[nH]2)cc1,u,u,-13%[87.6 µM],u,89µM*,i
O=C(C1CCN(c2nccc(Nc3ccccc3Cl)n2)CC1)N1CCC(c2ccccc2)CC1,40µM*,u,-8%,x,32µM*,x
O=C(c1ccncc1)N1CCC2(COc3ncccc3S(=O)(=O)N2)C1 (stereo not given),i,-13%,-1%,x,1%,x
CN1C[C@@H](NC(=O)c2ccc(C(C)(C)C)cc2)C[C@H]1c1nc(-c2ccncc2)no1,u,-3%[87.6 µM],0%[87.6 µM],1%[70.6 µM],71µM*,u
COc1ccc2c(c1)CCN=C2C[C@H]1CN(C(=O)C(C)(C)C)CC[C@H]1CC(=O)O,u,-16%[87.6 µM],-1%[87.6 µM],-10%[70.6 µM],112µM*,i
COCCOC1CN(C2CCN(C(=O)c3cc(C)nn3C)CC2)C12CCCCC2 (stereo not given),-8%,1%,-7%,x,i,x
Cc1ccc(Nc2ccnc(N3CCC(C(=O)N4CCN(c5ncccn5)CC4)CC3)n2)cc1,35µM*,-22%,-3%[12.5 µM],x,18µM*,x
SMILES,3T3 cytotox,SNCA expr inhib,SNCA viab count,hNpr1 antagonist,HEK293 tox,FLuc inh
CN1c2cc(C(=O)N3CCN(c4ccccc4F)CC3)ccc2C(=O)N2CCCCC21 (stereo not given),-15%,-11%,17%[12.5 µM],-2%,u,i
CC(=O)Nc1cccc(-c2ncc3c(n2)OCCN(CC2CC2)C3=O)c1,u,66%[87.6 µM],-1%[87.6 µM],0%[70.6 µM],-9%[172 µM],50µM*
Cc1ccc(S(=O)(=O)N2CCC(n3cnnc3C(C)C)CC2)cc1C,u,u,6%,u,u,i
c1cc(-c2cc3c(ccn3Cc3ccncc3)c(N3CCOCC3)n2)c2cc[nH]c2c1,35µM*,-9%[87.6 µM],-28%[87.6 µM],-16%[70.6 µM],32µM*,i
CC1(C)[C@H](Cc2cc(CC3CCCCC3)on2)C[C@@H]1NS(C)(=O)=O,u,22%[87.6 µM],-8%[87.6 µM],1%[70.6 µM],71µM*,i
COc1cccc(CN2CCc3c(cc(C(=O)N4CCOCC4)n3C)C2)c1,-8%,4%,-3%,0%,-9%,i
CC1(COCC2CC2)COc2ccc(C(=O)Nc3cccc([S+](C)(=O)[O-])c3)cc2N1 (stereo not given),u,-8%[87.6 µM],11%[87.6 µM],-21%[70.6 µM],100µM*,i
O=C1Nc2ccccc2CC12CCN(Cc1ccc(F)cc1)CC2,-22%[138 µM],-23%[87.6 µM],-9%[87.6 µM],6%[70.6 µM],u,i
COc1ccc(-c2ccc3c(n2)CN(Cc2csc(C)n2)C(=O)CO3)cc1F,u,4%[87.6 µM],2%[87.6 µM],-11%[70.6 µM],u,i
Cc1nc(-c2c3n(c(=O)n(CC(=O)NCc4ccc5c(c4)OCO5)c2=O)CCCC3)no1,-2%,-5%,-7%,-21%,3%,i
COc1cc2c(cc1CNC(=O)[C@H]1CCC[C@@H](O)C1)OCCO2,-7%,8%,-2%,2%,-28%,i
COc1ccc2nc3n(c2c1)[C@@H](CNC(C)C)COC3,100µM*,3%[87.6 µM],-9%[87.6 µM],1%[70.6 µM],-14%[230 µM],i
Cn1nc(C2CCN(C(=O)c3ccc4ncccc4c3)CC2)c2c1CCOC2,-21%,-11%,3%,2%,-3%,i
CC(=O)Nc1ccc(-c2nnc3n2CCN(C(=O)c2ccccc2C)C3)cc1,i,x,x,x,i,x
COc1cccc(-c2ccc(C(=O)N3CCC(C(=O)NCC4CC4)CC3)cc2)c1,u,7%,1%[12.5 µM],x,u,x
COc1ccccc1-c1nnc2ccc(C(=O)NCCc3ccccc3F)cn12,u,6%,9%,x,u,x
c1ccc(-c2nc3c(c(NCC4OCCc5ccccc54)n2)CCNC3)nc1 (stereo not given),40µM*,131%,-7%,-3%,u,u
